Out of some 96,000 compounds screened, about 19,000 (20%) were called active.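 The calls were made as follows: active = blocking of liver enzyme CYP2C9 beyond about 50% at 5 µM (limit read from the data); inactive = the rest.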 Only a sample is shown.
molecular target: Cytochrome P450 2C9 (Homo sapiens) (UniProt P11712); experiment: blockers of cytochrome P450 2C9 activity – biochemical, luminescence, ADME assay, primary screen (AID 777); settings: CYP2C9 Supersomes, luciferin-H conversion, at 5 µM, active compounds read high
Sequence (P11712 whole entry, looked up): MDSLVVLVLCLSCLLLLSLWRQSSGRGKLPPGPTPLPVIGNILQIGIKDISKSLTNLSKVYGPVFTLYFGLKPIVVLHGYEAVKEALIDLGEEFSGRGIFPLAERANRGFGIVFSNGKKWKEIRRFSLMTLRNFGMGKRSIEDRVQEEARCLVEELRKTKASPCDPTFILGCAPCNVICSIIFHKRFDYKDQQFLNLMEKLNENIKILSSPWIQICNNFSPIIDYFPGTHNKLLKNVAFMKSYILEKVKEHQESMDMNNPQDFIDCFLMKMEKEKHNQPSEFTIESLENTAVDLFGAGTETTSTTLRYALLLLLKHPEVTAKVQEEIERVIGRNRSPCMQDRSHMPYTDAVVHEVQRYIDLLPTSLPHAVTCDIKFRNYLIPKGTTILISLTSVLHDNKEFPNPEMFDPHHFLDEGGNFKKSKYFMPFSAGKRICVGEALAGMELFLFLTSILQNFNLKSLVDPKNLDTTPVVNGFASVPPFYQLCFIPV

Row | Compound | inhibition
1 | CCc1nnc(NS(=O)(=O)c2ccc(NS(=O)(=O)c3ccccc3)cc2)s1 | 77.5% (active)
2 | CC(C)c1nc2oc3c(N4CCN(C)CC4)ncnc3c2c2c1CCC2 | 24% (inactive)
3 | CN(CCCC(=O)Nc1nccs1)S(=O)(=O)c1ccc(Cl)cc1 | 38.4% (inactive)
4 | Cc1ccc(NC2(C#N)C(=O)Nc3ccccc32)cc1 (stereo not drawn) | -24.6% (inactive)
5 | Cc1cc(C)c(C#N)c(SCc2ccccc2C(=O)O)n1 | 9.5% (inactive)
6 | CCOC(=O)N1CCN(CC(=O)c2ccc3c(c2)CCN3)CC1 | -1.9% (inactive)
7 | O=c1[nH]c(CSc2ncc(-c3ccc(F)cc3)n2Cc2ccco2)nc2ccccc12 | 21.2% (inactive)
8 | CCCSc1nc2c(c(=O)n(C)c(=O)n2C)n1Cc1ccc(C)cc1 | 9.9% (inactive)
9 | Cc1ccc(S(=O)(=O)Cn2nnnc2CN2CCN(Cc3ccc4c(c3)OCO4)CC2)cc1 | 29.7% (inactive)
10 | COCCn1c(=S)[nH]c2cc(C(=O)NCCc3ccc(OC)c(OC)c3)ccc2c1=O | 55.7% (active)
11 | COCCCNC(=O)CCc1nc2cccnc2n1Cc1ccc(OC)cc1 | -1.2% (inactive)
12 | O=C(Nc1ccccc1)N(Cc1cccnc1)Cc1ccco1 | 35.5% (inactive)
13 | Cc1ccc(N2C(=O)C3C(c4ccccc4)(C2=O)C3(c2ccccc2)c2ccccc2)cc1 (stereo not drawn) | 28.1% (inactive)
14 | CCOC(=O)C1CCCN(Cc2nc(N)nc(Nc3ccc(C)cc3)n2)C1 (stereo not drawn) | 13.1% (inactive)
15 | CC(C)OC(=O)CN1C(=O)c2ccccc2C1=O | 4.9% (inactive)
16 | Cc1ccccc1S(=O)(=O)Cc1ccc(C(=O)NCCN2CCCCC2C)o1 (stereo not drawn) | 11.1% (inactive)
17 | Cc1ccc(-c2csc(NC(=O)c3cccs3)n2)cc1 | 3.3% (inactive)
18 | CC(=O)c1cccc(S(=O)(=O)N2CCC(n3nnc4cc(F)ccc43)CC2)c1 | -31% (inactive)
19 | N#C/C(=C1/CCCN1)c1ccccn1 | 7.3% (inactive)
20 | O=C(CCN1c2ccccc2Sc2ccccc21)Nc1ccccc1 | 95.4% (active)
21 | COC(=O)Cn1cc(C(=O)c2cccs2)c2ccccc21 | 25.3% (inactive)

Row | Compound | inhibition
22 | Cc1ccc(NC(=O)Cn2nc(C)c3ccccc3c2=O)c(C)c1 | -59.3% (inactive)
23 | CC(C)C1C2=C(CC(C)(C)CC2=O)ON1c1ccccc1 (stereo not drawn) | 28.7% (inactive)
24 | CC(=O)c1cc(NC(=O)c2ccccc2)c(=O)oc1/C=C/N(C)C | 46.8% (inactive)
25 | C#CCN1CC(C)/C(=N/O)CC1C (stereo not drawn) | -28.8% (inactive)
26 | CCOC(=O)c1c(NC(=O)CSc2nnc(Cc3csc(N)n3)n2C)sc(C)c1C | 30.2% (inactive)
27 | COc1ccccc1N1CCN(C(=O)CSc2nnc(-c3ccoc3C)o2)CC1 | 25.8% (inactive)
28 | COc1ccc(O)c(C(=O)c2cnc3onc(C(C)C)c3c2)c1 | 96.6% (active)
29 | COc1ccc(S(=O)(=O)NCc2ccc(C(=O)N(C)Cc3ccco3)cc2)cc1 | 63.2% (active)
30 | CC(C)CCNC(=O)C1CCCN(S(=O)(=O)c2ccc(F)cc2)C1 (stereo not drawn) | -10.8% (inactive)
31 | Cc1ccc2nc(NC3=NCN(CCc4ccccc4)CN3)nc(C)c2c1 | -5.5% (inactive)
32 | COc1ccc(C2N=C(N)N=C(N)N2c2ccccc2)cc1OC (stereo not drawn) | -7% (inactive)
33 | Cc1nc2ccccc2c2oc(C(=O)NCCCN3CCC(C)CC3)cc12 | 7.6% (inactive)
34 | Cc1noc(C)c1S(=O)(=O)N(CC(=O)NCc1ccc(Cl)cc1)c1ccc2c(c1)OCO2 | 68.9% (active)
35 | COc1ccc(Cl)cc1C(=O)NCC#N | -80.7% (inactive)
36 | CCOc1ccc(NC(=O)CSc2nc3c(c(=O)n2-c2ccccc2OC)SCC3)cc1 | 40.8% (inactive)
37 | CCC(=O)N1c2ccc(S(=O)(=O)CCC(=O)N3CCN(c4ccccc4)CC3)cc2CC1C (stereo not drawn) | 49% (inactive)
38 | CCOc1cc(C(=O)Nc2ncccn2)cc(OCC)c1OCC | 3.1% (inactive)
39 | CCCOc1ccc2c3c(c(=O)oc2c1OCCC)CCC3 | -0.6% (inactive)
40 | COc1ccc(-c2noc(CN(C)S(=O)(=O)c3ccc(C)cc3)n2)cc1 | 18.8% (inactive)
41 | COc1cc(C2C(C#N)=C(N)Oc3n[nH]c(-c4ccccn4)c32)cc(OC)c1OC (stereo not drawn) | -6.2% (inactive)
42 | CN(C)S(=O)(=O)c1ccc(N2CCCC2)c(C(=O)NCc2ccccc2)c1 | 59.9% (active)

Row | Compound | inhibition
43 | Clc1ccc(COn2c(-c3ccc(Cl)cc3Cl)nc3ncccc32)cc1 | 97.1% (active)
44 | COc1ccccc1-c1nc(C(F)(F)F)c(OC)o1 | 17% (inactive)
45 | CC(Sc1nc2ccccc2c(=O)n1Cc1ccco1)C(=O)c1ccccc1 (stereo not drawn) | 88.2% (active)
46 | CS(=O)(=O)N(CC(=O)Nc1ccc(F)cc1F)c1cccc([N+](=O)[O-])c1 | 13.3% (inactive)
47 | CCOC(=O)CSc1nnc(-c2ccco2)n1C | -20.3% (inactive)
48 | C/C(=C\C(=O)c1cccnc1)Nc1ccc(C)c(C)c1 | 12.9% (inactive)
49 | Cc1cc(NC(=O)CCC(=O)N(c2ccccc2)C(C(=O)NC2CCCC2)c2ccncc2)no1 (stereo not drawn) | 55.9% (active)
50 | Cn1cnc2c1c(=O)n(Cc1c(Cl)cccc1Cl)c(=O)n2C | 32.6% (inactive)
51 | CCOc1ccc(OCC)c(NC(=O)CN(C)S(=O)(=O)c2cccc3nsnc23)c1 | -23.4% (inactive)
52 | O=C(NCc1ccc2c(c1)OCO2)C12CC3CC(CC(C3)C1)C2 | 38.2% (inactive)
53 | Cc1ccc2cccc(O)c2[n+]1[O-] | 11.3% (inactive)
54 | COC(=O)NC1(C(F)(F)F)NC(=O)N(C2CCCCC2)C1=O (stereo not drawn) | 19.6% (inactive)
55 | Cc1cc(C)cc(NC(=O)CSCc2cnn(-c3ccccc3)c2-n2cccc2)c1 | 44% (inactive)
56 | O=C(NCc1ccccn1)c1cc2ccccc2oc1=O | -26% (inactive)
57 | CCCCn1c(SCc2ncc(-c3ccccc3)o2)nc2cc(S(N)(=O)=O)ccc21 | 54.5% (active)
58 | CCC(=O)N(Cc1ccccc1)c1ccccn1 | -7.1% (inactive)
59 | CCOC(=O)CN1CC23C=CC(O2)C(C(=O)Nc2ccc(F)cc2)C3C1=O (stereo not drawn) | -21.8% (inactive)
60 | O=C1c2cccnc2C(=O)N1Cc1cccs1 | 11.6% (inactive)
61 | O=[N+]([O-])c1ccccc1OCCCCN1CCCCC1 | -4% (inactive)
62 | CN1CCN(CCCNC(=O)c2cc3c(=O)oc4ccccc4c3s2)CC1 | -15.9% (inactive)
63 | CN(C(=O)CSc1nnnn1-c1ccccc1)C1CCCCC1 | 36.3% (inactive)

— PubChem BioAssay AID777 (Sanford-Burnham Center for Chemical Genomics, 2007)
